Data taken from PubChem BioAssay (NCI).
Several values for one entry are separate records, joined by “and”; a condition that tells them apart may be missing. Equal entries are not always repeated. About 83,000 compounds went through this panel and 20% of them were active in at least one assay; those are over-represented in the sample as a whole.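 A percent growth of 40 corresponds to 60% growth inhibition; 0 means no net growth; -100 means all cells died. Active threshold: below 10.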 Values without a mark were called inactive. Activity calls are given as the source filed them.

tested on: MCF7 breast; test: NCI-60 one-dose screen, 48 h (100 = growth as untreated, 0 = no growth, -100 = all killed); details: 10 µM unless noted

Structure (SMILES)	growth
C[C@@H]1CCC([C@@H](C)[C@H]2CC[C@H]3[C@@H]4CC[C@H]5C[C@@H](O)CC[C@]5(C)[C@H]4CC[C@]23C)=NC1	8.1% [100 µM] (active) and -46.7% [100 µM] (active)
CCOc1ccc(NC(=O)/C(=N\N)C(C(=O)OC)c2nc3ccc(Cl)cc3[nH]c2=O)cc1 (stereo not drawn)	73% [100 µM] and 60.5% [100 µM]
CC1=CC[C@@H]2[C@@H](CC[C@@]2(C)O)C(C)(C)[C@H]1CC[C@@H]1[C@@]2(C)CC[C@@H](O)C(C)(C)O[C@@H]2CC[C@]1(C)O	-12.8% [100 µM] (active) and -70.8% [100 µM] (active)
